Source: PubChem BioAssay (EPA / NIEHS)
The source made the active and inactive calls. How the source made its calls: active means hit-call score of the fitted dose curve at least 0.9, where 1 is the maximum; inactive means score below 0.9.

Columns and labels:
[1] = APR_HepG2_CellCycleArrest_24hr: Apredica 24-hour HepG2 Assay for Cell Cycle Arrest (AID 2282905); conditions: imaging, actives raise or lower the signal;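 further: cell cycle arrest scored as ratio of 2N to 4N nuclear DNA content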
How it was run: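 Readout: Hoechst 33342 nuclear DNA content by high-content fluorescent imaging, six images/well, 20x. Human HepG2 liver cells, 24 hr compound exposure, 0.39–200 uM, final DMSO 0.5% v/v. Gain or loss fitted relative to DMSO baseline.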

[2] = APR_HepG2_NuclearSize_24hr: Apredica 24-hour HepG2 Assay for Nuclear Size (AID 2282907); conditions: high-content imaging, actives raise or lower the signal
How it was run: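 Read-out: nuclear diameter from Hoechst 33342 (2 ug/mL) imaging of fixed HepG2 cells, 20x, six fields/well. Compounds ran at 0.39–200 uM for 24 hr, 0.5% DMSO final. Gain or loss was fitted bidirectionally relative to the DMSO baseline.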

[3] = APR_HepG2_CellLoss_24hr: Apredica 24-hour HepG2 Assay for Cell Loss (AID 2282908); conditions: high-content imaging;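 on AC50: fit in both directions so a hit may be cell loss or gain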
How it was run: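 Read-out: Hoechst 33342-stained nuclei counted by automated fluorescence imaging after formaldehyde fixation and Triton permeabilization. Ten concentrations, 0.39 to 200 uM, duplicate wells, 0.5% DMSO final. Gain or loss of signal fitted relative to DMSO baseline.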

[4] = APR_HepG2_MicrotubuleCSK_24hr: Apredica 24-hour HepG2 Assay for Microtubule CSK Stabilty (AID 2282909); conditions: HepG2 microtubule cytoskeleton imaging, actives raise or lower the signal
How it was run: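 Read-out: alpha-tubulin immunofluorescence intensity by automated high-content imaging of fixed HepG2 cells after 24 h compound treatment. Ten concentrations, 0.39 to 200 uM, in duplicate; DMSO 0.5% v/v. Taxol positive control; DMSO-normalized bidirectional curve fitting.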

[5] = APR_HepG2_MitoticArrest_24hr: Apredica 24-hour HepG2 Assay for Mitotic Arrest (AID 2282910); conditions: high-content imaging, actives raise or lower the signal
How it was run: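 Treatment lasted 24 hr in the human HepG2 line at 0.39–200 uM, solvent held at 0.5% DMSO. Fixed cells were stained with Hoechst 33342 and anti-phospho-histone H3, imaged at 20x, and analysed by gain- or loss-of-signal fitting against DMSO.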

[6] = APR_HepG2_MitoMembPot_24hr: Apredica 24-hour HepG2 Assay for Mitochondrial Membrane Potential (AID 2282911); conditions: imaging, actives raise or lower the signal
How it was run: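 Human hepatoma HepG2 cultures received ten compound concentrations up to 200 uM for 24 hr. Membrane-potential dye signal, captured by automated fluorescence microscopy, was scored for gain or loss against DMSO controls.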

[7] = APR_HepG2_MitoMass_24hr: Apredica 24-hour HepG2 Assay for Mitochondrial Mass (AID 2282912); conditions: high-content imaging, actives raise or lower the signal
How it was run: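 HepG2, 24 hr dosing, 10 concentrations 0.39–200 uM in duplicate, DMSO 0.5% final. MitoTracker Red CMXRos 250 nM, 30 min pre-fix; 3.7% formaldehyde fix. Imaging-based fluorescence intensity; gain/loss fit vs DMSO baseline.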

[8] = APR_HepG2_p53Act_24hr: Apredica 24-hour HepG2 Assay for p53 Activation (AID 2282913); conditions: high-content imaging, actives raise or lower the signal;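 further: p53 protein immunofluorescence averaged per cell in HepG2 with Hoechst nuclei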
How it was run: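 Automated fluorescence imaging quantifies p53 immunostaining in HepG2 cells after a 24 hr exposure (0.39–200 uM, duplicate, 0.5% DMSO). Nuclei are located by Hoechst 33342 staining.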

[9] = APR_HepG2_CellCycleArrest_72hr: Apredica 72-hour HepG2 Assay for Cell Cycle Arrest (AID 2282914); conditions: high-content imaging, actives raise or lower the signal
How it was run: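 Cell cycle arrest in HepG2 was scored from nuclear DNA content after 72 hr compound treatment (0.39–200 uM). Activity, either gain or loss, was fitted against the DMSO baseline.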

[10] = APR_HepG2_CellLoss_72hr: Apredica 72-hour HepG2 Assay for Cell Loss (AID 2282915); conditions: high-content imaging
How it was run: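 HepG2 cells were exposed for 72 hr to compounds at 0.39–200 uM (ten concentrations, duplicate) in 0.5% v/v final DMSO. Nuclei were stained with Hoechst 33342 after 3.7% formaldehyde fixation, imaged at 20x, and counted; fits bidirectional versus DMSO.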

[11] = APR_HepG2_P-H2AX_72hr: Apredica 72-hour HepG2 Assay for H2AX Phosphorylation (AID 2282916); conditions: imaging, actives raise or lower the signal;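 further: phospho-histone H2A.x immunostain intensity per cell marking DNA damage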
How it was run: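 Readout: phospho-H2A.x immunofluorescence (FITC secondary) plus Hoechst nuclear stain, high-content imaging at 20x, six fields/well. HepG2, 72 hr compound exposure, 0.39–200 uM, final DMSO 0.5% v/v. Gain or loss fitted relative to DMSO baseline.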

[12] = APR_HepG2_MitoMembPot_72hr: Apredica 72-hour HepG2 Assay for Mitochondrial Membrane Potential (AID 2282917); conditions: imaging, actives raise or lower the signal
How it was run: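 HepG2 cells exposed 72 h to compounds at 0.39–200 uM (0.5% v/v DMSO, duplicates); MitoTracker Red CMXRos 250 nM loaded 30 min before 3.7% formaldehyde fixation, imaged by HCS fluorescence. Bidirectional fit versus DMSO.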

[13] = APR_HepG2_MitoticArrest_72hr: Apredica 72-hour HepG2 Assay for Mitotic Arrest (AID 2282918); conditions: high-content imaging, actives raise or lower the signal
How it was run: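 Mitotic arrest in HepG2 is scored from phospho-histone H3 staining after 72 hr dosing across 0.39–200 uM, with DMSO at 0.5% v/v. Nuclei are identified by Hoechst 33342 and fluorescence intensity is quantified per cell.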

[14] = APR_HepG2_MicrotubuleCSK_72hr: Apredica 72-hour HepG2 Assay for Microtubule CSK Stabilty (AID 2282919); conditions: HepG2 microtubule cytoskeleton, high-content imaging, actives raise or lower the signal
How it was run: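 Ten-point dosing (0.39–200 uM, 0.5% DMSO) of HepG2 for 72 hr, with taxol as the cytoskeletal positive control. The cells were formaldehyde-fixed and then stained with alpha-tubulin/Cy5 and Hoechst. Imaging at 20x used a −2 um Z offset for tubulin.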

[15] = APR_HepG2_P-H2AX_24hr: Apredica 24-hour HepG2 Assay for H2AX Phosphorylation (AID 2282920); conditions: high-content imaging, actives raise or lower the signal
How it was run: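 Signal comes from a FITC-labeled secondary detecting phospho-histone H2A.x in fixed HepG2 cells, quantified by automated imaging at 20x. Dosing ran 24 hr across 0.39–200 uM with 0.5% v/v DMSO.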

[16] = APR_HepG2_StressKinase_72hr: Apredica 72-hour HepG2 Assay for Stress Kinase (AID 2282921); conditions: HepG2 stress kinase (phospho-c-Jun) imaging, actives raise or lower the signal
How it was run: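 Phospho-c-Jun immunofluorescence measured by high-content imaging at 20x, six fields per well; bidirectional curve fitting against DMSO as baseline. Dosing: 0.39–200 uM, 72 h, 0.5% DMSO final.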

[17] = APR_HepG2_StressKinase_24hr: Apredica 24-hour HepG2 Assay for Stress Kinase (AID 2282922); conditions: HepG2 stress kinase (phospho-c-Jun) imaging, actives raise or lower the signal
How it was run: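 After 24 hr compound treatment (up to 200 uM, final DMSO 0.5% v/v), HepG2 cells are fixed and multiplex-labeled; phospho-c-Jun intensity is captured by high-content fluorescence imaging and analyzed relative to DMSO.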

[18] = APR_HepG2_p53Act_72hr: Apredica 72-hour HepG2 Assay for p53 Activation (AID 2282923); conditions: high-content imaging, actives raise or lower the signal;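 further: average cellular p53 protein immunofluorescence intensity in HepG2 cells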
How it was run: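 Readout: p53 immunofluorescence quantified by automated high-content imaging at 20x, six fields per well, nuclei located via Hoechst. Dosing ran 72 hr over ten concentrations from 0.39 to 200 uM; bidirectional curve fitting against DMSO baseline.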

[19] = APR_HepG2_MitoMass_72hr: Apredica 72-hour HepG2 Assay for Mitochondrial Mass (AID 2282924); conditions: high-content imaging, actives raise or lower the signal;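 further: MitoTracker Red CMXRos stain intensity per cell imaged as mitochondrial mass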
How it was run: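 Steps: treat HepG2 72 hr (0.39–200 uM, duplicate wells); load MitoTracker Red CMXRos, 250 nM, 30 min; fix with 3.7% formaldehyde, permeabilise with 0.5% Triton X-100; capture images, nuclei via Hoechst 33342; fit bidirectionally against DMSO.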

[20] = APR_HepG2_NuclearSize_72hr: Apredica 72-hour HepG2 Assay for Nuclear Size (AID 2282925); conditions: high-content imaging, actives raise or lower the signal
How it was run: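 Compounds (0.39–200 uM, final DMSO 0.5%) were applied to HepG2 for 72 hr. Cells were then formaldehyde-fixed, permeabilized and labelled with Hoechst 33342. Nuclear diameter was quantified from six images per well.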

Measured: AC50

CC(C)(OOC(C)(C)c1ccccc1)c1ccccc1
active: [1] 36.4 µM | [3] 69.6 µM | [4] 77.2 µM | [5] 29.9 µM | [7] 19.6 µM | [10] 44.4 µM | [13] 41.9 µM
inactive: all other assays above

[Cl-].[Cl-].[Hg+2]
active: [2] 31.9 µM | [3] 31.3 µM | [4] 28.9 µM | [5] 23.7 µM | [6] 74.4 µM | [7] 28 µM | [8] 15.7 µM | [10] 20.3 µM | [13] 17.6 µM | [14] 13.2 µM | [15] 21.5 µM | [17] 19.8 µM
inactive: [1] | [11] | [12] | [16] | [18] | [19] | [20]

CN(C)c1ccccc1
inactive: all assays above

Oc1ccc2ccc3cccc4ccc1c2c34
inactive: [1] | [2] | [4] | [9] | [16] | [18]
active: [3] 77.9 µM | [5] 82.2 µM | [6] 30.6 µM | [7] 31.9 µM | [8] 49.1 µM | [10] 84 µM | [11] 50.3 µM | [12] 75.4 µM | [13] 63.9 µM | [14] 85.4 µM | [15] 62.9 µM | [17] 80.8 µM | [19] 46.4 µM | [20] 69.6 µM

Cn1cc(-c2ccccc2)c(=O)c(-c2cccc(C(F)(F)F)c2)c1
active: [1] 57.4 µM | [9] 107 µM | [10] 64.3 µM
inactive: all other assays above

CO[C@@H]1[C@H](OC(=O)NC(=O)CCl)CC[C@]2(CO2)[C@H]1[C@@]1(C)O[C@@H]1CC=C(C)C
not listed: [9]
inactive: all other assays above

CS(=O)(=O)NC(=O)c1cc(Oc2ccc(C(F)(F)F)cc2Cl)ccc1[N+](=O)[O-]
not listed: [9]
inactive: all other assays above
